This passage reports inhibition results from PubChem BioAssay AID1986 (Sanford-Burnham Center for Chemical Genomics, 2009).

Screen size: about 290,000 compounds; about 890 (0.31%) were called active. Rule as the data show it: active = inhibition mostly above about 52% (no sharp cut-off); inactive = mostly below about 76%. The entries come from a sample that favours actives as a whole.

This experiment in a line: cell-free HIV fusion peptide-binding blockers – biochemical, uHTS, fluorescence dequenching, primary screen (AID 1986). The conditions noted are these: 30 min, stronger effect = higher value.
[1] abbreviates: measured here: repeat confirmation average inhibition, at 18.6 µM.

On to `CN(NC(=O)Nc1ccc(Cl)cc1)c1c(Cl)c(Cl)nn1C`, for which the inhibition (at 20 µM) was -1.2% (inactive).

On to `COc1ccc(-c2csc(NC(=O)c3ccccc3F)n2)cc1`, for which the inhibition (at 20 µM) is 0.1% (inactive). Consider `Cc1cc(/C=N/NC(N)=S)c(O)c(/C=N/NC(N)=S)c1`, for which, for the setting “at 20 µM”, the inhibition is 88.3% (active).

In the case of `O=C(OCc1cncs1)c1cccs1`, the inhibition (at 20 µM) was 0% (inactive).

Turning to `Cc1nc(NC(=O)CSc2cc(C)c3ccccc3n2)c(Cl)cc1Cl`, the inhibition (at 20 µM) was -0.4% (inactive).

As for `NC(=O)C1CCN(C(=O)COc2ccc3c4c(c(=O)oc3c2)CCCC4)CC1`, where the note is “at 20 µM”, the inhibition is -2.1% (inactive). On to `Oc1oc(-c2ccccc2)nc1C=Nc1ccccc1`, for which the inhibition (at 20 µM) is -1.4% (inactive). In the case of `O=C(CN(c1ccc(F)cc1)S(=O)(=O)c1ccc2c(c1)OCCO2)NCC1CCCO1` (stereo unspecified), the inhibition (at 20 µM) was 1.4% (inactive). In the case of `COc1cc(CNCCc2ccc(S(N)(=O)=O)cc2)ccc1OCC(=O)NC(C)(C)C`, for the setting “at 20 µM”, the inhibition was -0.7% (inactive).

Consider `O=C(NN1C(=O)/C(=C/C=C/c2ccco2)SC1=S)c1ccncc1`, for which the inhibition (at 20 µM) was 68.5% (active). `CC(=O)c1sc(NS(=O)(=O)c2ccc(C)cc2)nc1-c1ccccc1`: the inhibition (at 20 µM) was 19.8% (inactive). For `CCCCCc1ccc(-c2cn(Cc3ccc(C(=O)c4ccccc4)cc3)nn2)cc1`, the inhibition (at 20 µM) is 1% (inactive).

On to `Cc1ccc(-c2c(C#N)c(N)n(-c3ccc(C)cc3)c(=O)c2C#N)cc1`, for which the inhibition (at 20 µM) is 3.9% (inactive). Consider `COC(=O)c1sc2ncn(N)c(=O)c2c1C`, for which the inhibition (at 20 µM) was -0.5% (inactive). As for `CCOC(=O)/C(=C/C1=CC(=C/N(C)C)/C(=O)O1)C(C)=O`, the inhibition was 59.4% (active) (at 20 µM) and 65.4% under setting [1]. As for `CCOC(=O)c1c(/N=C/C2=C(O)CC(C)(C)CC2=O)sc(C)c1C`, under “at 20 µM”, the inhibition was 1.6% (inactive).

For the molecule `COC(=O)c1cc(=O)c2cccc(OC)c2[nH]1`, for the setting “at 20 µM”, the inhibition was -2.4% (inactive). For the molecule `COCCNC(=O)C(c1ccc(F)cc1)N(Cc1ccco1)C(=O)CCC(=O)Nc1ccccn1` (stereo unspecified), for the setting “at 20 µM”, the inhibition is -1.2% (inactive).

`COc1ccccc1N1C(=O)c2cccc3c(N(C)CCO)ccc(c23)C1=O`: the inhibition (at 20 µM) is 64% (active) and the inhibition under setting [1] was 61.6%. For `CC(=O)OCCNc1cc(N2CCN(C)CC2)c2noc3c2c1C(=O)c1ccccc1-3`, the inhibition (at 20 µM) is -2% (inactive). As to `S=C(NCCc1ccccc1)NC1CC2CCC(C1)N2Cc1ccccc1` (stereo unspecified), the inhibition (at 20 µM) is -0.5% (inactive). For the molecule `CC(/C=C1\SC(=S)N(CCCC(=O)Nc2ccc(C(=O)O)c(O)c2)C1=O)=C\c1ccccc1`, the inhibition (at 20 µM) was 56.9% (active).

`Cc1cc(/C=C\c2ccccc2)nc2ccccc12`: the inhibition (at 20 µM) is 1.2% (inactive). Consider `COc1ccc(N(CC(=O)N2CCc3ccccc3C2)S(C)(=O)=O)cc1`, for which the inhibition (at 20 µM) was -1.6% (inactive).

Take `CC1CCN(S(=O)(=O)c2ccc(C(=O)OC(C)C(=O)NC3CCCCC3C)cc2)CC1` (stereo unspecified): the inhibition (at 20 µM) was 20% (inactive). For `O=C(O)c1ccc(Cl)cc1Nc1nc2cc(Cl)ccc2o1`, under “at 20 µM”, the inhibition is 67.6% (active). As to `COC(=O)c1cc(OC)c(OC)cc1NC(=O)c1csc(C)c1`, for the setting “at 20 µM”, the inhibition is -1.1% (inactive).

`Cn1cnnc1SCC(=O)Nc1ccc(Cl)cc1`: the inhibition (at 20 µM) is 1.9% (inactive). As for `CC(C(=O)N1CCc2ccccc21)n1cccc1` (stereo unspecified), for the setting “at 20 µM”, the inhibition is -2.3% (inactive). Regarding `N#Cc1c(NC(=S)NC(=O)c2ccccc2)sc2c1CCCC2`, for the setting “at 20 µM”, the inhibition is 0.9% (inactive).

Consider `CCCN(C(=O)CN1C(=O)NC2(CCCCCC2)C1=O)C1CCS(=O)(=O)C1` (stereo unspecified), for which, for the setting “at 20 µM”, the inhibition is 0.3% (inactive). As for `C[n+]1ccc(/C=C/c2c[nH]c3ccc(F)cc23)cc1`, the inhibition is, setting by setting: (at 20 µM) 77.8% (active); under setting [1], 85.8%. On to `O=C1S/C(=C\C=C\c2ccco2)C(=O)N1c1ccc(O)cc1`, for which, for the setting “at 20 µM”, the inhibition was 78.1% (active).

With `Cc1c(NC(=O)COC(=O)/C=C/c2ccc(Cl)cc2)c(=O)n(-c2ccccc2)n1C`, the inhibition (at 20 µM) is -0.5% (inactive). As for `COc1ccc(/C=c2\sc3nc(-c4ccccc4)c(-c4ccccc4)n3c2=O)cc1OC`, under “at 20 µM”, the inhibition is -0.1% (inactive). For `O=C(Oc1cccc(-n2cnnn2)c1)c1ccco1`, the inhibition (at 20 µM) was 12% (inactive). Still for that read-out and setting: in the case of `Cc1cc(C)c(N=Cc2c(O)n(-c3nccs3)c(=O)c3ccccc23)c(C)c1` it was 0.6% (inactive); in that of `COc1ccc(/C=c2\s/c(=C/C(=O)c3ccc(C)cc3)[nH]c2=O)cc1OC`, 77.2% (active); in that of `O=C(Nc1cccc2ncccc12)c1ccc(Cl)cc1`, -1% (inactive).

On to `COc1cc(NC(=O)C2CC(=O)NC3=C2C(=O)CCC3)c(OC)cc1Cl` (stereo unspecified), for which the inhibition (at 20 µM) was -1.9% (inactive). Turning to `C=C1CN(CC(=O)OC)S(=O)(=O)c2ccccc21`, the inhibition (at 20 µM) is 0.8% (inactive). For `O=C(/C=C/c1ccccc1)Nc1cccnc1Cl`, the inhibition (at 20 µM) was -1.1% (inactive). For the molecule `COc1ccccc1C(=O)C1CCCN(C(=O)c2cc(CC(C)C)nc(C)n2)C1` (stereo unspecified), the inhibition (at 20 µM) was -0.9% (inactive). As for `COc1cc2[nH]c(=S)nc(NCCCOC(C)C)c2cc1OC`, where the note is “at 20 µM”, the inhibition is -2.4% (inactive). `O=C(CN1c2ccccc2Sc2ccccc21)N/N=C/c1ccc(Cl)cc1`: the inhibition (at 20 µM) is -1% (inactive).

For `O=C(NNC(=S)NC1CCCCC1)c1ccccc1O`, where the note is “at 20 µM”, the inhibition was 3.3% (inactive). In the case of `Cc1ccc(S(=O)(=O)N(CC(=O)Nc2ccccc2C(=O)O)c2ccccc2)cc1`, the inhibition (at 20 µM) is 10.7% (inactive).

On to `O=C(O)CC/C(=C\c1ccc(Cl)c([N+](=O)[O-])c1)c1nc2ccccc2s1`, for which, under “at 20 µM”, the inhibition is 13.2% (inactive).

The inhibition is the drop in the measured response relative to a control, in per cent.
